# Test results taken from PubChem BioAssay AID902 (National Center for Advancing Translational Sciences (NCATS), 2007).
# Out of some 130,000 compounds screened, about 1,900 (1.5%) were called active. Another 5% or so got no clear call; they are omitted. Calls follow the shape of the dose curve; as a rule, active = well fitted cell-killing curve with a large enough effect; inconclusive = small, poorly fitted or top-dose-only effect; inactive = no such curve, though single readings can be large or run the other way. The list comes from a sample in which actives are over-represented; it also holds similar structures and randomly drawn compounds. Entries that show only a call come without a potency.
# Assay: qHTS Screen for Compounds that Selectively Target Cancer Cells with p53 Mutations: Cytotoxicity of p53ts Cells at the Nonpermissive Temperature; also: nearly all actives have a fitted effect of over 55% in size
# Conditions: H1299-p53A138V viability at 39C, ATP luminescence, 24 h; series mostly up to 46.1 µM
# Potency is read from the fitted curve at half-maximal effect.
row,SMILES,Potency
1,Cc1ccn2c(Nc3ccc4c(c3)OCCO4)c(-c3ccc(C)s3)nc2c1,12.6 µM (active)
2,Cc1ccc(Cl)cc1NC(=O)C1CCCN(c2cnccn2)C1 (centres undefined),inactive
3,CCOc1ccc(-c2cc3nc(C4CCN(C(=O)OC(C)(C)C)CC4)c(C(=O)Nc4cccc(CC)c4)cn3n2)cc1,inactive
4,CC(C)CC(=O)NCC(c1ccc2c(c1)OCO2)N1CCN(c2ccc(F)cc2)CC1 (centres undefined),inactive
5,CCC1(C)CC(=O)c2c(ccc3oc(C(=O)Nc4ccc(C(C)=O)cc4)c(C)c23)O1 (centres undefined),inactive
6,Cc1nn2c(=O)cc(COC(=O)c3ccccc3NC(=O)COc3ccccc3C)nc2s1,inactive
7,Cc1ccccc1CSCCNC(=O)C1CCN(S(=O)(=O)Cc2ccccc2)CC1,inactive
8,COc1ccc(-n2ncc3c(N4CCCc5ccccc54)ncnc32)cc1,10 µM (active)
9,O=C(NCC(c1cccnc1)N1CCc2ccccc21)c1cccc(C(F)(F)F)c1 (centres undefined),inactive
10,O=C(CN1C(=O)c2ccccc2S1(=O)=O)N1CCc2ccccc21,2 µM (active)
11,COc1ccc(-c2cc3ccc(OCc4nn[nH]n4)cc3oc2=O)cc1,12.6 µM (active)
12,CCOC(=O)c1ccc(NC(=O)c2nc(SCc3ccc(F)cc3)ncc2Cl)cc1,inactive
13,CNC(=O)CN1C(=O)c2ccccc2S1(=O)=O,inactive
14,COc1cccc(-n2cc(C(=O)NCc3cccc(Cl)c3)c3ccccc3c2=O)c1,inactive
15,Cn1c(=NC(=O)CSCC(=O)N2CCCCC2)sc2ccccc21,inactive
16,CCOc1ccc(N(Cc2ccccc2)C(=O)c2nc(SCC)ncc2Cl)cc1,inactive
17,COc1cccc(-c2n[nH]c3c2C(c2cccc(O)c2)N(C)C3=O)c1 (centres undefined),inactive
18,Cc1cc(F)ccc1NS(=O)(=O)c1ccc(-n2cccn2)cc1,inactive
19,CC1(C)CC(=O)c2cc(OCC(=O)NCC3CCCO3)ccc2O1 (centres undefined),inactive
20,Cc1cccc(Cn2c(SCc3ccc(C(=O)N4CCC(C)CC4)cc3)nc3ccncc32)c1,inactive
21,COC(=O)c1ccccc1NS(=O)(=O)c1ccc2c(c1)CCCN2C(C)=O,inactive
22,CCC1CCCCN1C(=O)Cn1c(=O)n(CCCCCC(=O)NCc2ccccc2)c(=O)c2sccc21 (centres undefined),inactive
23,COc1ccc(OCCn2cc(C(=O)C3CCCCC3)c3ccccc32)cc1,inactive
24,CCOc1ccc(NC(=O)Cn2c(=O)n(CCCC(=O)NCc3ccc4c(c3)OCO4)c(=O)c3ccccc32)cc1,inactive
25,c1ccc(-n2ncc3c2ncn2c(C4CCCCC4)nnc32)cc1,inactive
26,Cc1ccc(OCC(=O)Nc2ccc(-c3nnc(-c4ccco4)o3)cc2)cc1,inactive

row,SMILES,Potency
1,CCN(c1ncnc2c1cnn2-c1ccc(C)cc1)C1CCCCC1,20 µM (active)
2,CCOC(=O)C1=C(c2ccc(OC)cc2)C(=O)c2ccccc2C1=O,7.08 µM (active)
3,N#Cc1cccc(-c2ccc3ncnc(NCc4cccs4)c3c2)c1,12.6 µM (active)
4,COc1ccccc1-c1cc(C(F)(F)F)nc(S(=O)(=O)CCCC(=O)Nc2ccc(F)cc2F)n1,inactive
5,CCOc1ccc(NC(=O)c2c(NC(=O)Cc3ccccc3)sc3c2CCCCC3)cc1,10 µM (active)
6,COc1cc(CNCCSc2nnnn2C)ccc1OCc1ccc(Cl)cc1Cl,25.1 µM (active)
7,O=C(Nc1nc2c(s1)CCCC2)c1ccccc1F,10 µM (active)
8,CCCc1nnc(NC(=O)c2cc(OC)cc(OC)c2)s1,inactive
9,Cc1cc(/C=N/n2cnnc2)c(C)n1-c1cccc(C(=O)O)c1,inactive
10,O=C(Nc1cc(-c2nc3ccccc3o2)ccc1Cl)c1cc([N+](=O)[O-])ccc1N1CCOCC1,inactive
11,Cc1ccccc1NC(=O)CNc1ccccc1N1CCCCC1,inactive
12,COc1ccc(-c2nc(S(=O)(=O)c3ccccc3)c(N3CCCCC3)o2)cc1,inactive
13,CCCc1nn2c(=O)cc(COC(=O)c3ccc(NC(=O)COc4ccc(F)cc4)cc3)nc2s1,inactive
14,COc1ccc(C(=O)Nc2nncs2)c(OC)c1,inactive
15,CCOc1ccc(NC(=O)Nc2cc(C)on2)cc1,inactive
16,O=C(CN1C(=O)C2C3CCC(C3)C2C1=O)Oc1ccc2ccccc2c1 (centres undefined),inactive
17,COc1ccc(CCN2C(=O)c3oc4cc(C)cc(C)c4c(=O)c3C2c2ccccc2F)cc1OC (centres undefined),inactive
18,CCOc1ccc(NC(=O)c2ncoc2-c2ccco2)cc1,7.94 µM (active)
19,Cc1oc(C)c2c(=O)cc(-c3ccc4c(c3)OCO4)cc(OC(=O)c3ccc(Cl)cc3)c12,inactive
20,COc1ccc(OCC(=O)Nc2cccc(C(=O)OCc3cc(=O)n4nc(C)sc4n3)c2)cc1,inactive
21,Cc1cn(C)c(CC(=O)NCc2ccc(Cl)cc2)c1C(=O)O,inactive
22,O=C(O)c1ccc(NC(=O)c2cccs2)cc1,inactive
23,Cc1cccc(NC(=O)c2cc(S(=O)(=O)N3CCC4(CC3)OCCO4)ccc2F)c1,inactive
24,COc1ccc(N2C(=O)CS(=O)(=O)C23C(=O)N(Cc2ccc(C)cc2)c2ccccc23)cc1Cl (centres undefined),inactive
25,Cc1ccccc1-c1nc(CS(=O)(=O)CC(=O)Nc2cc(Cl)cc(Cl)c2)c(C)o1,20 µM (active)
26,CC1(C)N=C(SCc2ccccc2Cl)c2ccccc2N1,inactive

row,SMILES,Potency
1,CCOC(=O)c1cccc(NC(=O)C(Cc2ccccc2)NS(=O)(=O)c2cccc3nsnc23)c1 (centres undefined),inactive
2,Cc1ccc(S(=O)(=O)/N=C(/Nc2ccccn2)c2ccc(Cl)cc2)cc1,inactive
3,Cc1nc2ccn(Cc3cccs3)c(=O)c2cc1C(=O)NCc1ccc(Cl)cc1,inactive
4,COc1ccc(C)cc1NC(=O)CCc1c(C)nn(-c2ccc(N3CCOCC3)nn2)c1C,inactive
5,O=C(Nc1cccc(NC(=O)c2ccco2)c1)c1cnccn1,inactive
6,CCC(CC)c1nn2cc(-c3ccccc3)nc2s1,6.31 µM (active)
7,Cc1ccc(C)c(N2CCN(CCCNC(=O)Nc3ccc(Cl)cc3)CC2)c1,10 µM (active)
8,CCOc1ccc(NC(=O)c2c(NCc3cccc(OC)c3OC)sc3c2CCC3)cc1,inactive
9,CCCc1[nH]nc2c1C(c1ccc(Br)s1)C(C#N)=C(N)O2 (centres undefined),inactive
10,CCCCC(C(=O)OCC(=O)c1ccc(OC)cc1)N1C(=O)c2ccccc2C1=O (centres undefined),inactive
11,CC(NC(=O)c1cc(Sc2ccc(F)cc2F)nc2ccccc12)c1ccccc1 (centres undefined),inactive
12,COc1ccc2cc(CNc3ccc(OC)c(OC)c3)c(=O)n(CC(=O)Nc3ccccc3F)c2c1,inactive
13,COC(=O)c1sc(NC(=O)c2csc3c2CCCC3)nc1C,inactive
14,COc1ccc(CNC(=O)c2ccc3c(c2)nc2n3CCOC2)c(OC)c1,inactive
15,COC(=O)c1sc2ncccc2c1-n1c(C)ccc1C,inactive
16,Cc1ccc(C(=O)Nc2ccc(OCc3cc(=O)n4c5c(sc4n3)CCCC5)cc2)cc1,inactive
17,Cc1ccnc(NC(=O)c2ccc(NC(=O)c3ccco3)cc2)c1,inactive
18,Cc1ccccc1-c1nc(CS(=O)(=O)CC(=O)NC(C)c2ccccc2)c(C)o1 (centres undefined),inactive
19,Cc1ccccc1-n1c(C)cc(/C=C2\NC(=O)NC2=O)c1C,8.91 µM (active)
20,CCc1ccc(CNC(=O)c2ccc(CS(=O)c3ccc(Br)cc3)o2)cc1 (centres undefined),inactive
21,Fc1ccc2nc(N3CCCCC3)sc2c1,inactive
22,Clc1ccccc1CSc1nncn2c1cc1occc12,inactive
23,CCCCOc1ccc(C(=O)Nc2cccc(-c3nc4ccccc4o3)c2C)cc1,inactive
24,CN(C)c1ccc(-c2nc(NCCN3CCOCC3)c3ccccc3n2)cc1,12.6 µM (active)
25,COc1ccc(-c2cc(-c3nc(-c4cc(OC)c(OC)c(OC)c4)no3)[nH]n2)c(OC)c1,inactive
26,Oc1c(C(c2ccccn2)N2CCOCC2)ccc2cccnc12 (centres undefined),12.6 µM (active)

row,SMILES,Potency
1,CN(C)CCCn1c(-c2ccc(Cl)cc2)csc1=Nc1ccccc1,inactive
2,Cc1nn2c3cc(N4CCOCC4)ccc3nc2c2ccccc12,2 µM (active)
3,O=C(/C=C/c1cn(CC(O)CN2CCc3ccccc32)c2ccccc12)c1ccc(Br)cc1 (centres undefined),inactive
4,CCOC(=O)c1cccc(NC(=O)c2cc(CN3CCCC3)on2)c1,inactive
5,CCN(CC)C(=O)CSc1ncnc2c1cnn2-c1ccccc1,inactive
6,COc1ccc(-c2noc(CSc3nnc(-c4ccccc4)n3-c3ccc(F)cc3)n2)c(OC)c1,inactive
7,CC(=O)N1CCCc2cc(S(=O)(=O)N3CCC(C(=O)NCc4ccc(F)cc4)CC3)ccc21,inactive
8,O=C(CN1CCCCC1)N1c2ccccc2Sc2ccc(C(F)(F)F)cc21,inactive
9,O=C(Cn1c(=O)sc2ccccc21)Nc1nc2c(s1)CCCC2,inactive
10,CCOC(=O)c1ccccc1NS(=O)(=O)c1ccc(OC)cc1,inactive
11,CCOc1ccc(Nc2c(S(=O)(=O)c3ccccc3)cnc3ccccc23)cc1,inactive
12,C=CCN(CC=C)C(=O)CN1C(=O)c2ccccc2C1=O,inactive
13,Cc1cc(C)c(NC(=O)CSc2nc3ccncc3[nH]2)c(C)c1,inactive
14,CCOC(=O)Cc1ccc(NC(=O)Nc2c[nH]c(=O)[nH]c2=O)cc1,inactive
15,COc1ccc(C2C(C(C)=O)=C(O)C(=O)N2Cc2cccnc2)cc1 (centres undefined),inactive
16,CCOc1ccc(OCC)c(NS(=O)(=O)c2ccc3[nH]c(=O)ccc3c2)c1,inactive
17,COc1ccc(CNC(=O)c2ccc3c(O)c(S(=O)(=O)c4ccccc4)c(=O)[nH]c3c2)cc1,inactive
18,Cn1c(-c2ccco2)nc2cc3ccccc3cc21,1.26 µM (active)
19,Cc1c(NC(=O)Cc2ccccc2)cccc1-c1nc2cccnc2s1,inactive
20,Cc1cccc(OCC(=O)N(Cc2ccc(C(C)C)cc2)Cc2ccco2)c1C,inactive
21,Cc1c2cnn(-c3ccccc3)c(=O)c2c(C)n1C(C)C(=O)Nc1ccc(Br)cc1F (centres undefined),inactive
22,CC(C)S(=O)(=O)c1oc(-c2ccc(F)cc2)nc1S(=O)(=O)c1ccc(F)cc1,3.16 µM (active)
23,O=C(O)Cc1ccc(NC(=O)c2cccs2)cc1,inactive
24,CCOc1ccc(CNC(=O)C2CCCN(S(=O)(=O)N(CC)c3ccc(OCC)cc3)C2)cc1 (centres undefined),inactive
25,CC(C)c1ccc(-c2nn[nH]n2)cc1,12.6 µM (active)
26,CC(C)c1ccc(NC(=O)c2ccc(Cn3nc(N4CCN(c5ccccc5)CC4)ccc3=O)o2)cc1,inactive
